Data: PubChem BioAssay AID1626 (SRMLSC, 2009)
Several values for one entry are separate records, joined by “and”; a condition that tells them apart may be missing. Identical values can stand only once. The campaign covered roughly 220,000 compounds. About 2,000 (0.91%) were called active. About 2% were inconclusive and are not listed. Cut-off read from the data, not from the text of the source: inconclusive = inhibition above about 80% without an active follow-up result; inactive = below that; test concentration not stated here. Not all results are given here. Entries with a potency or affinity are not part of this list.

Assay: M. tuberculosis H37Rv growth inhibitors, H37Rv strain (AID 1626);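 note: bacteria incubated seven days before Alamar blue readout; 0% = bacteria only wells and 100% = bacteria with antibiotic wells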
Conditions: hits give high values, concentration not given here

Question: For O=C(O)COCC(=O)Nc1ccccc1-c1ccccc1, which inhibition is on record?
Answer: -0.81% (inactive)

Question: With COc1ccc(CN(C)Cc2nc3scc(-c4ccccc4)c3c(=O)[nH]2)cc1OC as the compound, how does the inhibition read?
Answer: 3.92% (inactive)

Question: With COC(=O)N1CCN(c2ccc(Cl)c(Cl)c2)CC1 as the compound, how does the inhibition read?
Answer: -4.81% (inactive)

Question: With CCOC(=O)N1CCN(c2ccc(Cl)c(Cl)c2)CC1 as the compound, how does the inhibition read?
Answer: 6.01% (inactive)

Question: With O=S1(=O)CCN(CCc2c[nH]c3ccccc23)CC1 as the compound, how does the inhibition read?
Answer: 3.01% (inactive)

Question: Which inhibition does the source give for CCC(=O)Nc1nnc(-c2ccccn2)o1 here?
Answer: 5.88% (inactive)

Question: For COC(=O)c1ccc(C(=O)Nc2nnc(-c3cccnc3)o2)cc1, which inhibition is on record?
Answer: -5.5% (inactive)

Question: With N#Cc1ccc(C(=O)Nc2nnc(-c3ccccn3)o2)cc1 as the compound, how does the inhibition read?
Answer: 1.74% (inactive)

Question: Which inhibition does the source give for CC(=O)Nc1nnc(-c2ccccn2)o1 here?
Answer: -3.3% (inactive)

Question: With O=C(CCc1ccccc1)Nc1nnc(-c2ccccn2)o1 as the compound, how does the inhibition read?
Answer: -4.88% (inactive)

Question: Which inhibition does the source give for O=C(Nc1nnc(-c2ccncc2)o1)c1cccc(N2C(=O)CCC2=O)c1 here?
Answer: -4.89% (inactive)

Question: With Cc1nnsc1C(=O)N(Cc1ccccc1)C(C)C as the compound, how does the inhibition read?
Answer: -4.27% (inactive)

Question: With Cc1ccc(CNC(=O)C2CC(c3cccc(F)c3)=NO2)cc1 (stereo not drawn) as the compound, how does the inhibition read?
Answer: 9.15% (inactive)

Question: With OC(C#CCN1CCOCC1)(c1ccccc1)C1CCCC1 (stereo not drawn) as the compound, how does the inhibition read?
Answer: 2.94% (inactive)

Question: Which inhibition does the source give for Cc1cc(C)nc(SCc2nnc(SCC(=O)OC3CCCCC3)o2)n1 here?
Answer: 48.1% (inactive)

Question: With CCOC(=O)CSc1nnc(COc2cccc(C)c2)o1 as the compound, how does the inhibition read?
Answer: -4.7% (inactive)

Question: Which inhibition does the source give for O=C(CSc1nnc(COc2ccccc2Cl)o1)NC(=O)NC1CCCC1 here?
Answer: 5.08% (inactive)

Question: With Cc1ccc(C(=O)CSc2nnc(COc3cccc(C)c3)o2)cc1 as the compound, how does the inhibition read?
Answer: -2.67% (inactive)

Question: Which inhibition does the source give for Cc1ccc(C(=O)CSc2nnc(COc3cc(C)cc(C)c3)o2)cc1 here?
Answer: -3.69% (inactive)

Question: With CC1CCCCC1NC(=O)CSc1nnc(COc2ccccc2Cl)o1 (stereo not drawn) as the compound, how does the inhibition read?
Answer: -2.14% (inactive)

Question: With CCn1cc(C(=O)OCC(=O)Nc2c(C)cccc2C)c(=O)c2ccc(C)nc21 as the compound, how does the inhibition read?
Answer: 0.89% (inactive)

Question: Which inhibition does the source give for Cc1ccccc1CSCCNC(=O)CCSc1ccccc1 here?
Answer: -2.07% (inactive)

Question: With CCOC(=O)c1ccc(NC(=O)CSc2nnc(COc3ccccc3OC)n2CC)cc1 as the compound, how does the inhibition read?
Answer: 6.35% (inactive)

Question: With CCc1cccc(CC)c1NC(=O)c1ccccc1CCc1ccccc1 as the compound, how does the inhibition read?
Answer: 2.03% (inactive)

Question: For COC(c1ccccc1)c1nnc(CCC(=O)N(C)CCc2ccccc2)o1 (stereo not drawn), which inhibition is on record?
Answer: -1.5% (inactive)

Question: With O=C(CCn1cnc2ccccc2c1=O)Nc1nc(-c2ccc(Br)cc2)cs1 as the compound, how does the inhibition read?
Answer: -1.09% (inactive)

Question: Which inhibition does the source give for COc1ccc(/C=C2/N=C(SCC(=O)Nc3cc(C)on3)N(c3ccccc3)C2=O)cc1 here?
Answer: 2.4% (inactive)

Question: Which inhibition does the source give for C=CCn1c(CNC(=O)c2ccccc2C)nnc1SCC(=O)NC1CCCC1 here?
Answer: -7.41% (inactive)

Question: With CN1CCN(c2ccc(F)cc2N)CC1 as the compound, how does the inhibition read?
Answer: 0.4% (inactive)

Question: Which inhibition does the source give for CN1CCN(C2=Cc3ccccc3Sc3cc(F)c(F)cc32)CC1 here?
Answer: 11.1% (inactive)

Question: With CN1CCN(CCCN2c3ccccc3Sc3ccc(Cl)cc32)CC1 as the compound, how does the inhibition read?
Answer: -5.97% (inactive) and 68.2% (inactive) and 79.9% (inactive)

Question: Which inhibition does the source give for CN1CCN(C2=Cc3ccccc3Sc3cc(F)ccc32)CC1 here?
Answer: 2.61% (inactive)

Question: For CCc1ccc(CCC(=O)Nc2nnc(CC)s2)o1, which inhibition is on record?
Answer: 7.07% (inactive)

Question: Which inhibition does the source give for COc1ccc(CNc2nc3nc(C)c(Cl)c(C)n3n2)cc1 here?
Answer: -2.45% (inactive)

Question: With O=S(=O)(c1ccc2c(c1)OCCCO2)N1CCNCC1 as the compound, how does the inhibition read?
Answer: -0.23% (inactive)

Question: For O=C(c1ccc2c(c1)OCCO2)N1CCCC(CNS(=O)(=O)c2cccs2)C1 (stereo not drawn), which inhibition is on record?
Answer: 4.35% (inactive)

Question: With Cc1[nH]c2ccccc2c1SCCNC(=O)c1ccc(Br)o1 as the compound, how does the inhibition read?
Answer: -0.07% (inactive)

Question: With CCC(=O)Nc1cccc(NC(=O)c2ccc(C)c([N+](=O)[O-])c2)c1 as the compound, how does the inhibition read?
Answer: 15.4% (inactive)

Question: Which inhibition does the source give for CC(=O)OCCNC(=O)c1cc2ccccc2oc1=O here?
Answer: -6.56% (inactive)

Question: With CN(C)CCNC(=O)c1cc2ccccc2oc1=O as the compound, how does the inhibition read?
Answer: 2.99% (inactive)

Question: Which inhibition does the source give for CCC1(CC)C(=O)N(C)C(=O)NC1=Nc1ccc(OC)cc1 here?
Answer: -7.12% (inactive)

Question: Which inhibition does the source give for NS(=O)(=O)c1ccc(N=C2C(=O)Nc3ccccc32)cc1 here?
Answer: -2.66% (inactive)

Question: For O=S(=O)(Nc1nccs1)c1ccc(F)cc1, which inhibition is on record?
Answer: -3.51% (inactive)

Question: With O=[N+]([O-])c1ccccc1S(=O)(=O)NCc1ccco1 as the compound, how does the inhibition read?
Answer: 9.2% (inactive)

Question: Which inhibition does the source give for Cc1ccc2cc(CN(CC3CCCO3)C(=S)NCc3ccco3)c(=O)[nH]c2c1 (stereo not drawn) here?
Answer: 1.74% (inactive)

Question: With CC1=CC(=O)N(c2cccc(C(F)(F)F)c2)C1c1ccc(Cl)cc1 (stereo not drawn) as the compound, how does the inhibition read?
Answer: 5.08% (inactive)

Question: For Cc1nc([N+](=O)[O-])c(Br)n1CC(=O)c1ccc(Br)cc1, which inhibition is on record?
Answer: 18.9% (inactive)

Question: For Cc1nc([N+](=O)[O-])c(Br)n1CC(=O)c1ccc(F)cc1, which inhibition is on record?
Answer: 52.5% (inactive)

Question: For Cc1nc([N+](=O)[O-])c(Br)n1CC(=O)c1ccccc1, which inhibition is on record?
Answer: 37% (inactive)

Question: For Cc1nc([N+](=O)[O-])c(Br)n1Cc1ccccc1, which inhibition is on record?
Answer: 28.8% (inactive)

Question: Which inhibition does the source give for CCN(c1ccccc1)S(=O)(=O)c1ccc(Cl)c(NC(=O)CSc2nncs2)c1 here?
Answer: 6.07% (inactive)

Question: For CCCCCCCCc1nc(SCC(C)=O)n[nH]1, which inhibition is on record?
Answer: 8.52% (inactive)

Question: For O=C(CS(=O)(=O)c1cccc(Cl)c1)Nc1ccccc1Cl, which inhibition is on record?
Answer: -9.41% (inactive)

Question: For CC(C)(C)c1cnnn1-c1ccc(/C=N/Nc2ccc([N+](=O)[O-])cc2)cc1, which inhibition is on record?
Answer: -0.06% (inactive)

Question: With O=C(NCCN1CCN(c2ccccc2)CC1)c1cccn2c(=O)c3cc(Cl)ccc3nc12 as the compound, how does the inhibition read?
Answer: 8.3% (inactive)

Question: For O=[N+]([O-])c1ccc(O)c(N=Cc2sc3ccccc3c2O)c1, which inhibition is on record?
Answer: 5.55% (inactive)

Question: Which inhibition does the source give for Cc1ccc(O)c(N=Cc2sc3ccccc3c2Cl)c1 here?
Answer: 11.1% (inactive)

Question: For CCCc1ccc(NS(=O)(=O)c2c(C)oc(C)c2C(=O)OC)cc1, which inhibition is on record?
Answer: 3.72% (inactive)

Question: Which inhibition does the source give for CN1CCN(C(=S)c2cn(Cc3cccc(F)c3)c3ccccc23)CC1 here?
Answer: 2.92% (inactive)

Question: Which inhibition does the source give for COc1ccc(C)cc1S(=O)(=O)N1CCN(c2cccc(C(F)(F)F)c2)CC1 here?
Answer: -1.59% (inactive)

Question: Which inhibition does the source give for CC1/C(=N/O)CC(c2ccccc2)N(C)C1c1ccccc1 (stereo not drawn) here?
Answer: -3.61% (inactive)

Question: With CCC1C(c2ccccc2)N(C)C(c2ccccc2)CC1(O)c1ccccc1 (stereo not drawn) as the compound, how does the inhibition read?
Answer: 51.8% (inactive)

Question: Which inhibition does the source give for O=C(Nc1ccc(O)cc1C(=O)O)c1cccc(Br)c1 here?
Answer: 0.45% (inactive)
